# According to PubChem BioAssay (EPA / NIEHS):
# Activity calls are given as the source filed them. Rule for the calls: active = hit-call score of the fitted dose curve at least 0.9, where 1 is the maximum; inactive = score below 0.9.
# Legend:
# [1] = target: CCAAT/enhancer-binding protein beta (Homo sapiens) (UniProt P17676); experiment: ATG_C_EBP_CIS: Attagene CIS-FACTORIAL HepG2 Assay for human CCAAT/Enhancer Binding Protein (C/EBP) beta (AID 2282927); details: HepG2 Attagene cis-factorial transcription factor reporter; actives raise or lower the signal
# Sequence of CCAAT/enhancer-binding protein beta (Homo sapiens) (P17676 whole entry, looked up, the tested form may be a part): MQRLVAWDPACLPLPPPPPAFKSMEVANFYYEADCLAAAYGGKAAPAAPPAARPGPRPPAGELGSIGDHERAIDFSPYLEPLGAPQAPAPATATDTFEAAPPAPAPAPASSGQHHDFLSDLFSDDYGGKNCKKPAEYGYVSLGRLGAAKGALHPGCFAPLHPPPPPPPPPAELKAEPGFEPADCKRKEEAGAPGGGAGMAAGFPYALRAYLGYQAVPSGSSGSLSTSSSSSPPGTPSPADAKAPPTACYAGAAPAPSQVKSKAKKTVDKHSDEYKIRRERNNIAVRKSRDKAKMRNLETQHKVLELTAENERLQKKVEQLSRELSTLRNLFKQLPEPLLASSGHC
# Summary of the method: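 Endogenous C/EBPb-driven reporter transcripts measured in transfected human HepG2 cells at 24 h via RT-PCR and capillary electrophoresis of labelled fragments. Activity fitted in both directions relative to DMSO baseline.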
# [2] = ATG_CMV_CIS: Attagene CIS-FACTORIAL HepG2 Assay for human CMV (Internal Marker) (AID 2282928); details: HepG2 CMV promoter reporter, transcription factor profiling; actives raise or lower the signal;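 note: endpoint acts as a background internal control marker rather than a target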
# Summary of the method: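 Readout: fluorescent reporter cDNA fragments separated by capillary electrophoresis after RT-PCR and HpaI cut. Cells: HepG2 carrying transfected cis-promoter reporter constructs, dosed 24 h. Endpoint serves as background internal-marker control, fit bidirectionally versus DMSO.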
# [3] = ATG_DR4_LXR_CIS: Attagene CIS-FACTORIAL HepG2 Assay for human Liver X Receptor (LXR), DR4 submotif (AID 2282929); details: HepG2 Attagene DR4 cis-reporter, mRNA transcription; actives raise or lower the signal
# Summary of the method: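 Measures endogenous transcription factor activity via a DR4-driven reporter transcript in human HepG2 cells. Compounds incubated 24 h; mRNA quantified by RT-PCR and capillary electrophoresis, analysed as gain or loss of signal versus DMSO.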
# [4] = ATG_AP_1_CIS: Attagene CIS-FACTORIAL HepG2 Assay for human Activator Protein 1 (AP-1) (AID 2282931); details: HepG2 Attagene cis-factorial AP-1 reporter mRNA; actives raise or lower the signal
# Summary of the method: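 Bidirectional concentration-response fitting against DMSO controls. Underlying signal: reporter mRNA from cis-promoter constructs in transiently transfected HepG2, measured after 24 h by RT-PCR and capillary electrophoresis.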
# [5] = ATG_AP_2_CIS: Attagene CIS-FACTORIAL HepG2 Assay for human Activator Protein 2 (AP-2) (AID 2282932); details: HepG2 AP-2 cis-reporter, Attagene transcription factor profiling; actives raise or lower the signal
# Summary of the method: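 Transiently transfected HepG2 cells are exposed to chemical for 24 h. Reporter transcripts are then measured as fluorescence following RT-PCR and capillary separation, and gain- or loss-of-signal is fitted relative to DMSO.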
# [6] = ATG_BRE_CIS: Attagene CIS-FACTORIAL HepG2 Assay for human Bone Morphogenetic Protein (BMP) Response Element (BRE) (AID 2282933); details: HepG2 BMP response element reporter, Attagene transcription factor profiling; actives raise or lower the signal
# Summary of the method: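 Fluorescence-labelled reporter cDNA fragments, separated by capillary electrophoresis, gave the signal for this component of a 52-readout multiplex. HepG2 cells were transfected, exposed to chemicals for 24 h, and compared with DMSO using bidirectional fitting.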
# [7] = target: Transcription factor E2F1 (Homo sapiens) (UniProt Q01094); experiment: ATG_E2F_CIS: Attagene CIS-FACTORIAL HepG2 Assay for human E2F Transcription Factor 1 (AID 2282935); details: HepG2 Attagene cis-reporter, E2F reporter RNA transcripts; actives raise or lower the signal
# Sequence of Transcription factor E2F1 (Homo sapiens) (Q01094 whole entry, looked up): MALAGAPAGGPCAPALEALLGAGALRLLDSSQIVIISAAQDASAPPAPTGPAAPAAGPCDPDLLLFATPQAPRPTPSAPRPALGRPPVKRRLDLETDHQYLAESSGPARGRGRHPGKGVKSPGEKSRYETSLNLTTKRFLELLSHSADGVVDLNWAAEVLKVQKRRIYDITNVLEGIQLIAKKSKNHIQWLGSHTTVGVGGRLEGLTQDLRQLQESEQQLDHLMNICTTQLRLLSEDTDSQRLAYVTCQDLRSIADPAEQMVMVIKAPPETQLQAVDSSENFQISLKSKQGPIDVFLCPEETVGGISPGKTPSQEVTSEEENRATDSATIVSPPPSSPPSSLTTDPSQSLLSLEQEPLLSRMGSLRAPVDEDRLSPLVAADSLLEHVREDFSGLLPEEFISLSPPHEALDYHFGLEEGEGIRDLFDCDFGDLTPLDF
# Summary of the method: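 Fluorescent RT-PCR products, digested with HpaI for 2 h at 37 C, are separated by capillary electrophoresis. Source RNA comes from transfected HepG2 cultures treated for 24 h.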
# [8] = ATG_E_Box_CIS: Attagene CIS-FACTORIAL HepG2 Assay for human Enhancer Box (E-box) (AID 2282936); details: HepG2 E-box cis-reporter transcription, actives raise or lower the signal
# Summary of the method: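 Fluorescent reporter fragments separated by capillary electrophoresis gave the signal; mRNA came from HepG2 cells transfected with cis-element reporters and treated 24 h. Curves fitted bidirectionally relative to DMSO controls.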
# [9] = ATG_M_61_CIS: Attagene CIS-FACTORIAL HepG2 Assay for M61 Transcription Factor (Internal Marker) (AID 2282937); details: HepG2 Attagene CIS-FACTORIAL M61 internal marker reporter; actives raise or lower the signal
# Summary of the method: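 Fluorescence from labelled cDNA fragments, separated by capillary electrophoresis, quantifies reporter induction. HepG2 cells bearing transiently transfected cis-promoter MRTUs were incubated with test chemical for 24 h; DMSO defined baseline for gain/loss fitting.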
# [10] = ATG_EGR_CIS: Attagene CIS-FACTORIAL HepG2 Assay for human Early Growth Response 1 (EGR1) (AID 2282938); details: HepG2 Attagene CIS-FACTORIAL EGR reporter mRNA; actives raise or lower the signal
# Summary of the method: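 Cell-based multiplex transcription assay: HepG2 carrying transfected cis-element reporter units, 24 h chemical treatment. Fluorescence from capillary electrophoresis of RT-PCR products gives mRNA levels; fitting is bidirectional relative to DMSO.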
# [11] = ATG_Ets_CIS: Attagene CIS-FACTORIAL HepG2 Assay for human Erythroblast Transformation Specific (ETS) (AID 2282941); details: HepG2 ETS cis-reporter transcription, actives raise or lower the signal
# Summary of the method: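 RT-PCR/capillary electrophoresis fluorescence read-out of reporter mRNA; HepG2 transient multi-reporter transfection; 24 h compound exposure; gain or loss of signal fitted bidirectionally relative to DMSO.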
# [12] = ATG_GATA_CIS: Attagene CIS-FACTORIAL HepG2 Assay for human GATA Binding Protein (AID 2282944); details: HepG2 GATA cis-element reporter, Attagene multiplex mRNA; actives raise or lower the signal
# Summary of the method: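 Cells: HepG2, transiently transfected with cis-regulated reporter transcription units. Exposure: 24 h. Detection: RT-PCR plus capillary electrophoresis of FAM-labeled fragments. Analysis: bidirectional, DMSO as baseline.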
# [13] = ATG_GLI_CIS: Attagene CIS-FACTORIAL HepG2 Assay for human Zinc Finger Protein GLI1 (AID 2282945); details: HepG2, Attagene cis-factorial reporter mRNA, GLI element; actives raise or lower the signal
# Summary of the method: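 Bidirectional curve fits relative to DMSO, using reporter mRNA levels from RT-PCR plus capillary electrophoresis. Cells were HepG2 transiently carrying cis-regulated reporter constructs, harvested 24 h after dosing.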
# [14] = ATG_ISRE_CIS: Attagene CIS-FACTORIAL HepG2 Assay for human Interferon Regulatory Factor 1 (IRF1) binding to an Interferon-Stimulated Response Element (ISRE) (AID 2282948); details: HepG2 ISRE cis-reporter (Attagene), mRNA transcription readout; actives raise or lower the signal
# Summary of the method: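 Read-out: fluorescent RT-PCR products resolved by capillary electrophoresis, reporting endogenous transcription factor activity via ISRE-driven reporter mRNA in transfected HepG2 cells dosed for 24 h; gain or loss fitted relative to DMSO.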
# [15] = ATG_M_32_CIS: Attagene CIS-FACTORIAL HepG2 Assay for M32 Transcription Factor (Internal Marker) (AID 2282949); details: HepG2 Attagene cis-factorial M32 reporter, mRNA; actives raise or lower the signal;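 note: background control marker of the multiplexed CIS panel rather than a real target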
# Summary of the method: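 Using DMSO as baseline, bidirectional curve fits were applied to reporter mRNA signals. These came from transiently transfected HepG2 cells exposed for 24 h, with RNA analysed by RT-PCR, FAM primer extension, HpaI digestion and CE.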
# [16] = ATG_M_06_CIS: Attagene CIS-FACTORIAL HepG2 Assay for M06 Transcription Factor (Internal Marker) (AID 2282950); details: HepG2 Attagene CIS-FACTORIAL M06 internal marker reporter; actives raise or lower the signal
# Summary of the method: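 Measured 24 h post-dosing in transiently transfected HepG2 cells, this internal-marker endpoint reports reporter mRNA via RT-PCR with fluorescent primer extension and capillary electrophoresis. DMSO served as negative control and baseline for bidirectional fitting.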
# [17] = ATG_MRE_CIS: Attagene CIS-FACTORIAL HepG2 Assay for human Metal Responsive Element (MRE) (AID 2282954); details: HepG2 MRE cis-reporter transcription, Attagene multiplex; actives raise or lower the signal
# Summary of the method: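 Multiplexed cis-reporter assay in human HepG2 liver cells, 24 h incubation with test chemical. Reporter transcripts measured by RT-PCR and capillary electrophoresis; values from bidirectional curve fitting versus DMSO.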
# [18] = ATG_PXRE_CIS: Attagene CIS-FACTORIAL HepG2 Assay for human Pregnane X Receptor Element (PXRE) (AID 2282957); details: HepG2 Attagene CIS-FACTORIAL PXRE reporter, mRNA; actives raise or lower the signal
# Summary of the method: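 Bidirectional activity, baselined to DMSO, derived from reporter mRNA fluorescence (RT-PCR plus capillary electrophoresis) in HepG2 cells bearing cis-promoter reporter units, 24 h exposure.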
# [19] = ATG_Sox_CIS: Attagene CIS-FACTORIAL HepG2 Assay for human SRY-box transcription factor (SOX) (AID 2282960); details: HepG2 Attagene cis-factorial SOX reporter, mRNA; actives raise or lower the signal
# Summary of the method: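 After 24 h of chemical treatment, transfected HepG2 reporter cells are lysed for total RNA. Transcript levels come from RT-PCR with labelled primer extension and capillary electrophoresis, analysed bidirectionally versus DMSO.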
smiles,measurement,setting,value
CCC(C)c1cc([N+](=O)[O-])cc([N+](=O)[O-])c1OC(=O)C=C(C)C (stereo not given),AC50,[1],100 µM (active)
same,outcome,[2],inactive
same,outcome,[3],inactive
same,AC50,[4],25.1 µM (active)
same,outcome,[5],inactive
same,AC50,[6],8.06 µM (active)
same,AC50,[7],151 µM (active)
same,AC50,[8],17.7 µM (active)
same,outcome,[9],inactive
same,AC50,[10],27.7 µM (active)
same,AC50,[11],100 µM (active)
same,outcome,[12],inactive
same,AC50,[13],24.8 µM (active)
same,AC50,[14],141 µM (active)
same,outcome,[15],inactive
same,outcome,[16],inactive
same,AC50,[17],27.5 µM (active)
same,AC50,[18],0.787 µM (active)
same,AC50,[19],53.7 µM (active)
O=[N+]([O-])C=Cc1ccccc1,outcome,[1],inactive
same,outcome,[2],inactive
same,AC50,[3],29.6 µM (active)
same,AC50,[4],57.7 µM (active)
same,AC50,[5],21.4 µM (active)
same,AC50,[6],44.2 µM (active)
same,outcome,[7],inactive
same,AC50,[8],25.5 µM (active)
same,outcome,[9],inactive
same,AC50,[10],14.4 µM (active)
same,outcome,[11],inactive
same,AC50,[12],22.1 µM (active)
same,AC50,[13],31.2 µM (active)
same,AC50,[14],27.6 µM (active)
same,outcome,[15],inactive
same,outcome,[16],inactive
same,AC50,[17],13.3 µM (active)
same,AC50,[18],56.8 µM (active)
same,AC50,[19],20.1 µM (active)
CC1CCC(=O)O1 (stereo not given),outcome,[1],inactive
same,outcome,[2],inactive
same,outcome,[3],inactive
same,outcome,[4],inactive
same,outcome,[5],inactive
same,outcome,[6],inactive
same,outcome,[7],inactive
same,outcome,[8],inactive
same,outcome,[9],inactive
same,outcome,[10],inactive
same,outcome,[11],inactive
same,outcome,[12],inactive
same,outcome,[13],inactive
same,outcome,[14],inactive
same,outcome,[15],inactive
same,outcome,[16],inactive
same,outcome,[17],inactive
same,outcome,[18],inactive
same,outcome,[19],inactive
CN(C)CCC#N,outcome,[1],inactive
same,outcome,[2],inactive
same,outcome,[3],inactive
same,outcome,[4],inactive
same,outcome,[5],inactive
same,outcome,[6],inactive
same,outcome,[7],inactive
same,outcome,[8],inactive
same,outcome,[9],inactive
same,outcome,[10],inactive
same,outcome,[11],inactive
same,outcome,[12],inactive
same,outcome,[13],inactive
same,outcome,[14],inactive
same,outcome,[15],inactive
same,outcome,[16],inactive
same,outcome,[17],inactive
same,outcome,[18],inactive
same,outcome,[19],inactive
CN(N=O)c1ccccc1,outcome,[1],inactive
same,outcome,[2],inactive
same,outcome,[3],inactive
same,outcome,[4],inactive
same,outcome,[5],inactive
same,outcome,[6],inactive
same,outcome,[7],inactive
same,outcome,[8],inactive
same,outcome,[9],inactive
same,outcome,[10],inactive
same,outcome,[11],inactive
same,outcome,[12],inactive
same,outcome,[13],inactive
same,outcome,[14],inactive
same,outcome,[15],inactive
same,outcome,[16],inactive
same,outcome,[17],inactive
same,outcome,[18],inactive
same,outcome,[19],inactive
